According to PubChem BioAssay AID1159580 (chemical genetic matrix, 2015):
Out of some 5,500 compounds screened, about 2,000 (36%) were called active. Not shown: some 18% with an inconclusive outcome. Rule as the data show it: active = normalized growth mostly below about 0.91 (no sharp cut-off); inconclusive = no clear call, values can overlap the other calls; inactive = mostly above about 0.92. The list shows a part of the results.

Experiment: chemical genetic growth profiling, strain panel (AID 1159580);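 also: tested at 20 µM; growth read once vehicle control cultures reached saturation at 30 °C; 1 = growth at the plate median or of vehicle wells; lower values mean less growth of the strain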
Settings: growth OD

Measured: normalized growth

C=CCSCC1Nc2cc(Cl)c(S(N)(=O)=O)cc2S(=O)(=O)N1 (configuration not stated)
inactive: S. cerevisiae deletion strains, locus YJR075W, strain HOC1, active compounds read low 1.01 | S. cerevisiae deletion strains, locus YKL009W, strain mrt4, active compounds read low 1.02 | S. cerevisiae deletion strains, locus YKL068W, active compounds read low 1.02 | S. cerevisiae deletion strains, locus YKL085W, strain MDH1 (second series), active compounds read low 1 | S. cerevisiae deletion strains, locus YKL085W, strain MDH1, active compounds read low 1 | S. cerevisiae deletion strains, locus YKL160W, strain elf1, active compounds read low 0.994 | S. cerevisiae deletion strains, locus YKL190W, strain CNB1, active compounds read low 1.01 | S. cerevisiae deletion strains, locus YKR001C, strain vps1, active compounds read low 1.02 | S. cerevisiae deletion strains, locus YKR026C, strain gcn3, active compounds read low 1 | S. cerevisiae deletion strains, locus YKR091W, strain srl3, active compounds read low 1 | S. cerevisiae deletion strains, locus YLL001W, strain dnm1, active compounds read low 0.997 | S. cerevisiae deletion strains, locus YLL026W, active compounds read low 0.998 | S. cerevisiae deletion strains, locus YLL041C, strain sdh2, active compounds read low 1 | S. cerevisiae deletion strains, locus YLR027C, strain aat2, active compounds read low 0.996 | S. cerevisiae deletion strains, locus YLR039C, strain RIC1, active compounds read low 1.02 | S. cerevisiae deletion strains, locus YLR058C, strain SHM2, active compounds read low 1.01 | S. cerevisiae deletion strains, locus YLR102C, strain apc9, active compounds read low 1.04 | S. cerevisiae deletion strains, locus YLR113W, strain HOG1, active compounds read low 1.06 | S. cerevisiae deletion strains, locus YLR221C, strain rsa3, active compounds read low 0.988 | S. cerevisiae deletion strains, locus YLR258W, strain gsy2, active compounds read low 0.998 | S. cerevisiae deletion strains, locus YLR262C, strain YPT6 (second series), active compounds read low 0.989 | S. cerevisiae deletion strains, locus YLR262C, strain YPT6, active compounds read low 1.04 | S. cerevisiae deletion strains, locus YLR268W, strain sec22, active compounds read low 1.02 | S. cerevisiae deletion strains, locus YLR320W, strain mms22, active compounds read low 0.985 | S. cerevisiae deletion strains, locus YLR330W, strain CHS5, active compounds read low 1.01 | S. cerevisiae deletion strains, locus YLR342W, strain FKS1 (second series), active compounds read low 0.996 | S. cerevisiae deletion strains, locus YLR342W, strain FKS1, active compounds read low 1.01 | S. cerevisiae deletion strains, locus YLR357W, strain rsc2, active compounds read low 0.991 | S. cerevisiae deletion strains, locus YLR370C, strain arc18, active compounds read low 1 | S. cerevisiae deletion strains, locus YLR371W, strain rom2, active compounds read low 1.02 | S. cerevisiae deletion strains, locus YLR384C, strain iki3, active compounds read low 1 | S. cerevisiae deletion strains, locus YLR418C, strain cdc73, active compounds read low 1.04 | S. cerevisiae deletion strains, locus YML016C, strain PPZ1, active compounds read low 1.01 | S. cerevisiae deletion strains, locus YML032C, strain rad52, active compounds read low 1.03 | S. cerevisiae deletion strains, locus YML120C, strain ndi1, active compounds read low 1 | S. cerevisiae deletion strains, locus YML124C, strain tub3, active compounds read low 1.02 | S. cerevisiae deletion strains, locus YMR058W, strain fet3, active compounds read low 0.998 | S. cerevisiae deletion strains, locus YMR078C, strain ctf18, active compounds read low 1.03 | S. cerevisiae deletion strains, locus YMR125W, strain sto1, active compounds read low 0.998 | S. cerevisiae deletion strains, locus YMR129W, active compounds read low 1 | S. cerevisiae deletion strains, locus YMR205C, strain PFK2, active compounds read low 0.995 | S. cerevisiae deletion strains, locus YMR223W, strain ubp8, active compounds read low 1.02 | S. cerevisiae deletion strains, locus YMR231W, strain pep5, active compounds read low 1 | S. cerevisiae deletion strains, locus YMR263W, strain SAP30, active compounds read low 1.02 | S. cerevisiae deletion strains, locus YMR307W, strain GAS1, active compounds read low 1.1 | S. cerevisiae deletion strains, locus YNL067W, strain RPL9B, active compounds read low 1.01 | S. cerevisiae deletion strains, locus YNL071W, strain lat1, active compounds read low 0.999 | S. cerevisiae deletion strains, locus YNL128W, strain TEP1, active compounds read low 1.01 | S. cerevisiae deletion strains, locus YNL153C, strain GIM3, active compounds read low 1.01 | S. cerevisiae deletion strains, locus YNL183C, strain NPR1, active compounds read low 0.977 | S. cerevisiae deletion strains, locus YNL209W, strain ssb2, active compounds read low 0.999 | S. cerevisiae deletion strains, locus YNL233W, strain BNI4, active compounds read low 0.998 | S. cerevisiae deletion strains, locus YNL248C, strain rpa49, active compounds read low 0.989 | S. cerevisiae deletion strains, locus YNL250W, strain rad50, active compounds read low 1.03 | S. cerevisiae deletion strains, locus YNL271C, strain bni1, active compounds read low 1.03 | S. cerevisiae deletion strains, locus YNL298W, strain CLA4, active compounds read low 1.04 | S. cerevisiae deletion strains, locus YNL307C, strain MCK1, active compounds read low 1.01 | S. cerevisiae deletion strains, locus YNL322C, strain KRE1 (second series), active compounds read low 0.995 | S. cerevisiae deletion strains, locus YNL322C, strain KRE1, active compounds read low 1.01 | S. cerevisiae deletion strains, locus YNR049C, strain mso1, active compounds read low 0.998 | S. cerevisiae deletion strains, locus YNR052C, strain pop2, active compounds read low 1.03 | S. cerevisiae deletion strains, locus YOL006C, strain TOP1, active compounds read low 1.03 | S. cerevisiae deletion strains, locus YOL012C, strain htz1 1.06 | S. cerevisiae deletion strains, locus YOL147C, strain pex11, active compounds read low 1.02 | S. cerevisiae deletion strains, locus YOR001W, strain rrp6, active compounds read low 0.977 | S. cerevisiae deletion strains, locus YOR061W, strain CKA2, active compounds read low 1.01 | S. cerevisiae deletion strains, locus YOR069W, strain VPS5, active compounds read low 1.01 | S. cerevisiae deletion strains, locus YOR070C, strain gyp1, active compounds read low 1 | S. cerevisiae deletion strains, locus YOR080W, strain dia2, active compounds read low 1 | S. cerevisiae deletion strains, locus YOR083W, strain WHI5, active compounds read low 0.999 | S. cerevisiae deletion strains, locus YOR106W, strain vam3, active compounds read low 0.985 | S. cerevisiae deletion strains, locus YOR136W, strain idh2, active compounds read low 1.03 | S. cerevisiae deletion strains, locus YOR144C, strain elg1, active compounds read low 1.02 | S. cerevisiae deletion strains, locus YOR184W, strain ser1, active compounds read low 1.03 | S. cerevisiae deletion strains, locus YOR231W, strain MKK1, active compounds read low 1.03 | S. cerevisiae deletion strains, locus YOR265W, strain rbl2, active compounds read low 1.03 | S. cerevisiae deletion strains, locus YOR270C, strain vph1, active compounds read low 0.974 | S. cerevisiae deletion strains, locus YOR290C, strain snf2, active compounds read low 0.987 | S. cerevisiae deletion strains, locus YOR316C, strain cot1, active compounds read low 1.03 | S. cerevisiae deletion strains, locus YPL051W, strain arl3, active compounds read low 1 | S. cerevisiae deletion strains, locus YPL055C, strain LGE1, active compounds read low 1.02 | S. cerevisiae deletion strains, locus YPL078C, strain atp4, active compounds read low 0.989 | S. cerevisiae deletion strains, locus YPL106C, strain sse1, active compounds read low 1.04 | S. cerevisiae deletion strains, locus YPL240C, strain hsp82, active compounds read low 1.01 | S. cerevisiae deletion strains, locus YPL241C, strain CIN2, active compounds read low 1.01 | S. cerevisiae deletion strains, locus YPL256C, strain CLN2, active compounds read low 1.07 | S. cerevisiae deletion strains, locus YPR119W, strain clb2, active compounds read low 1.02 | S. cerevisiae deletion strains, locus YPR141C, strain kar3, active compounds read low 1.03 | S. cerevisiae deletion strains, locus YPR163C, strain tif3, active compounds read low 1.02 | S. cerevisiae deletion strains, locus YPR167C, strain met16, active compounds read low 1.03 | S. cerevisiae deletion strains, strain wtn01, active compounds read low 1.02 | S. cerevisiae strains, strain wild type, active compounds read low 1.01
